Compounds with a hit are over-represented: about 6.8% of the library has one in this group of screens.
T cruzi growth-1 – T. cruzi proliferation inhibition; T. cruzi beta-gal in NIH3T3, GalScreen luminescence, 90 h; inhibition, % at 8.34 µM; actives 5.9% (n = 77,000); AID 624255;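 active means mean inhibition above about 93%, with at least 55% of replicates each passing it, limit read from the data, passing the limit was not always enough; inconclusive means only one of those two conditions holds; inactive means neither condition holds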
C diff HTS – blocks growth of Clostridium difficile; growth activity, negative = inhibition, % at 16 µg/mL (by protocol); Clostridium difficile clinical isolate growth, OD600, 24 h; hits give low values; actives 0.25% (n = 86,000); AID 1259249;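 active means mean growth activity at or below -80% and every replicate also at or below -80%; inconclusive means mean at or below -80% but some replicate above -80%; inactive means mean growth activity above -80%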
Pf Dd2 growth – P. falciparum Dd2 growth inhibition. actives 2.3% (n = 94,000). activity change, % at 10 µM. SYBR Green, 72 h; hits give low values; in the data active means activity change below about -80%; inconclusive means no clear call, values can overlap the other calls
T cruzi growth-2 – inhibitors of T. cruzi proliferation. shares compounds with T cruzi growth-1. inhibition, % at 8.35 µM. T. cruzi beta-gal in NIH3T3, GalScreen luminescence, 90 h. actives 72% (n = 5,600). AID 651739;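 active means mean replicate inhibition above about 95% and at least 55% of replicates individually reaching it, limit read from the data; inconclusive means only one of the two criteria is met; inactive means neither criterion is met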
T cruzi growth-3 – Trypanosoma cruzi proliferation inhibition; shares compounds with T cruzi growth-1; T. cruzi beta-gal in NIH3T3, GalScreen luminescence, 90 h; inhibition, % at 2.09 µM; actives 21% (n = 5,600); AID 651740;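 active means mean inhibition above about 95%, with at least 55% of replicates also reaching it, limit read from the data; inconclusive means meets just one of the two conditions; inactive means meets neither condition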
3T3 cytotox – cytotoxicity in mouse NIH/3T3 fibroblasts. cytotoxicity (signal decrease), % at 8.35 µM. shares compounds with T cruzi growth-1. AID 651742. NIH/3T3 viability, CellTiter-Glo ATP luminescence, 90 h. actives 14% (n = 5,600);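 active means mean signal decrease across replicates above about 35% based on untreated-well scatter, with enough replicates individually passing, limit read from the data; inconclusive means no rule stated though some were filed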
3T3 cytotox 2 – kills mouse NIH/3T3 fibroblasts. inhibition, % at 24.9 µM. AID 651744. NIH/3T3 viability, CellTiter-Glo ATP luminescence, 90 h. actives 56% (n = 5,600). shares compounds with T cruzi growth-1;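 active means mean loss of cell viability signal at or above a set limit, and enough replicates individually reaching it; inconclusive means meets only the mean limit or only the replicate share; inactive means meets neither condition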
Each line names hits and unclear results; the compound was inactive in the other large screens (follow-up assays come after a bar, where shown).

C[C@@H]1CN([C@H](C)CO)C(=O)c2cc(/C=C/c3ccccc3)cnc2O[C@@H]1CN(C)S(=O)(=O)c1ccccc1	none
CO[C@@H]1CN(C)C(=O)c2cc(NS(=O)(=O)c3cn(C)cn3)ccc2OC[C@H](C)N(C)C[C@@H]1C	none
C[C@@H]1CN([C@@H](C)CO)C(=O)Cc2cc(NC(=O)Nc3ccc(F)cc3)ccc2O[C@H]1CN(C)S(=O)(=O)c1cccs1	none
C[C@H](CO)N1C[C@H](C)[C@H](CN(C)S(=O)(=O)c2cccc(F)c2)Oc2ncc(C#Cc3ccc(C(F)(F)F)cc3)cc2C1=O	T cruzi growth-1 inconclusive | T cruzi growth-2 101 | T cruzi growth-3 109 | 3T3 cytotox inactive | 3T3 cytotox 2 36
Cc1ccc(S(=O)(=O)N(C)C[C@@H]2Oc3c(NC(=O)c4cc(C)nn4C)cccc3C(=O)N([C@@H](C)CO)C[C@@H]2C)cc1	none
C[C@@H]1CN([C@H](C)CO)C(=O)c2cc(C#CC3CCCCC3)cnc2O[C@@H]1CN(C)C(=O)Cc1ccccn1	none (no result: T cruzi growth-1)
C[C@@H]1CN([C@H](C)CO)C(=O)c2cc(NC(=O)c3ccccc3)ccc2O[C@@H](C)CCCCO[C@H]1CN(C)C(=O)Nc1cccc2ccccc12	none
N#C[C@@H]1[C@@H](c2ccc(-c3cccc(F)c3)cc2)[C@H](CO)N1S(=O)(=O)c1cccc(F)c1	T cruzi growth-1 99 | T cruzi growth-2 102 | T cruzi growth-3 inactive | 3T3 cytotox 41 | 3T3 cytotox 2 107
C[C@@H]1CN([C@@H](C)CO)S(=O)(=O)c2ccc(C#Cc3ccccn3)cc2O[C@@H]1CN(C)Cc1ccc(F)cc1	T cruzi growth-1 100 | T cruzi growth-2 107 | T cruzi growth-3 inactive | 3T3 cytotox 38 | 3T3 cytotox 2 inactive
C[C@H](CO)N1C[C@H](C)[C@@H](CN(C)Cc2ccc3c(c2)OCO3)Oc2c(NC(=O)c3ccncc3)cccc2C1=O	T cruzi growth-1 99 | T cruzi growth-2 104 | T cruzi growth-3 inactive | 3T3 cytotox inactive | 3T3 cytotox 2 35
C[C@@H]1CN([C@@H](C)CO)S(=O)(=O)c2ccc(C3=CCCCC3)cc2O[C@H]1CN(C)Cc1ccccc1	T cruzi growth-1 121.2 (no result: C diff HTS) | T cruzi growth-2 inactive | T cruzi growth-3 110.4 | 3T3 cytotox 82.8 | 3T3 cytotox 2 103.6
CN(C)C(=O)c1cccc(-c2ccc([C@H]3[C@@H](CO)N(C(=O)C4CCC4)[C@H]3C#N)cc2)c1	T cruzi growth-1 104 | T cruzi growth-2 inactive | T cruzi growth-3 inactive | 3T3 cytotox inactive | 3T3 cytotox 2 inactive
O=C(C[C@@H]1CC[C@H]2[C@@H](COC[C@@H](O)CN2CC2CCCC2)O1)NCC1CC1	none (no result: T cruzi growth-1)
C[C@@H]1CN([C@H](C)CO)S(=O)(=O)c2ccc(C3=CCCC3)cc2O[C@H]1CN(C)Cc1ccccc1	none
COCC#Cc1ccc2c(c1)O[C@@H](CN(C)Cc1ccccn1)[C@H](C)CN([C@H](C)CO)S2(=O)=O	none
COc1ccc(S(=O)(=O)N(C)C[C@@H]2Oc3ncc(C#Cc4cccc(F)c4)cc3C(=O)N([C@H](C)CO)C[C@@H]2C)cc1	T cruzi growth-1 inconclusive | T cruzi growth-2 107 | T cruzi growth-3 inactive | 3T3 cytotox inactive | 3T3 cytotox 2 48
C[C@@H]1CCCCO[C@H](CN(C)Cc2ccccc2)[C@H](C)CN([C@H](C)CO)C(=O)c2cc(NC(=O)NC3CCCCC3)ccc2O1	none
CCS(=O)(=O)N1CC2(CN(CC3CCOCC3)[C@@H](CO)c3c2c2ccc(OC)cc2n3C)C1	none (no result: T cruzi growth-1)
C[C@H](CO)N1C[C@H](C)[C@@H](CN(C)C(=O)Nc2cccc3ccccc23)Oc2c(NC(=O)c3nc4ccccc4s3)cccc2C1=O	none (no result: C diff HTS)
OC[C@@H]1[C@@H](c2ccc(-c3ccccc3F)cc2)[C@H]2CN(Cc3cncnc3)CCCCN12	none
COc1ccc(CN(C)C[C@H]2OCCCC[C@@H](C)Oc3ccc(NS(=O)(=O)c4ccccc4)cc3C(=O)N([C@H](C)CO)C[C@H]2C)cc1	none
CN1C(=O)c2cc(NC(=O)c3ccc(F)c(F)c3)ccc2OC[C@H]2O[C@H](CC(=O)N[C@H]3CCN(Cc4ccccc4)C3)CC[C@H]21	T cruzi growth-1 102 (no result: Pf Dd2 growth) | T cruzi growth-2 107 | T cruzi growth-3 inactive | 3T3 cytotox inactive | 3T3 cytotox 2 inactive
Cc1cccc(CN(C)C[C@@H]2Oc3ncc(/C=C/c4ccccc4)cc3C(=O)N([C@H](C)CO)C[C@@H]2C)c1	none (no result: C diff HTS)
C[C@@H]1CN([C@H](C)CO)S(=O)(=O)c2ccc(-c3ccccc3)cc2O[C@@H]1CN(C)Cc1cccc(F)c1	T cruzi growth-1 124 | T cruzi growth-2 112 | T cruzi growth-3 inactive | 3T3 cytotox inactive | 3T3 cytotox 2 104
Cc1noc(C)c1S(=O)(=O)N(C)C[C@H]1OCCCC[C@H](C)Oc2ccc(NC(=O)Nc3ccc(F)cc3)cc2C(=O)N([C@@H](C)CO)C[C@@H]1C	none
C[C@@H]1CN([C@@H](C)CO)C(=O)c2cc(/C=C/c3ccccc3)cnc2O[C@@H]1CN(C)Cc1ccccc1F	T cruzi growth-1 108 | T cruzi growth-2 114 | T cruzi growth-3 inactive | 3T3 cytotox inactive | 3T3 cytotox 2 56
O=C(Nc1ccccc1)N1CCCCN2[C@H](C1)[C@H](c1ccc(C#Cc3cccnc3)cc1)[C@@H]2CO	T cruzi growth-1 110 | T cruzi growth-2 inactive | T cruzi growth-3 inactive | 3T3 cytotox inactive | 3T3 cytotox 2 inactive
CO[C@@H]1CN(C)C(=O)c2ccc(NC(C)=O)cc2OC[C@@H](C)N(C(=O)c2ccccc2F)C[C@H]1C	none
COc1ccc(-c2ccc([C@@H]3[C@H](C#N)N(C(=O)c4cccnc4)[C@H]3CO)cc2)cc1	none
C[C@@H]1CCCCO[C@H](CN(C)Cc2ccc(C(=O)O)cc2)[C@H](C)CN([C@H](C)CO)C(=O)c2cc(NC(=O)Nc3ccc(C(F)(F)F)cc3)ccc2O1	none
COc1ccc(S(=O)(=O)N[C@@H]2CC[C@H](CC(=O)NCc3ccccc3F)O[C@H]2CO)cc1	none
C[C@@H](NC(=O)N(C)C[C@@H]1OCc2ccccc2-c2ccccc2C(=O)N([C@@H](C)CO)C[C@@H]1C)c1ccccc1	none
Cc1ccc(S(=O)(=O)N[C@@H]2CC[C@H](CCn3cc(C4(O)CCCC4)nn3)O[C@@H]2CO)cc1	none
C/C=C/c1ccc([C@@H]2[C@@H](CNC(=O)CC3CC3)N(C(C)=O)[C@H]2CO)cc1	none
C[C@H](CO)N1C[C@H](C)[C@@H](CN(C)Cc2ccc3c(c2)OCO3)OCCCC[C@H](C)Oc2ccc(NS(=O)(=O)c3ccc(Cl)cc3)cc2C1=O	none (no result: C diff HTS)
O=C(C1CCCC1)N1CCCCN2[C@@H](CO)[C@@H](c3ccc(-c4ccncc4)cc3)[C@@H]2C1	none

High-throughput results from PubChem BioAssay.
